Structures are written as SMILES. Results filed as inconclusive are left out. Active and inactive are the calls of the source. Rule for the calls, unless noted: active = hit-call score of the fitted dose curve at least 0.9, where 1 is the maximum; inactive = score below 0.9.

By AC50 is commonly meant the midpoint of the concentration-response curve, whichever way the signal moves.

A short description of assay [1]: IUF_NPC2c_oligodendrocyte_migration_120hr: Leibniz Research Institute for Environmental Medicine (IUF) 120-hour Neural Progenitor Cell Migration Assay for Oligodendrocyte Migration (NPC2c) (AID 2284297).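 Note: O4-positive oligodendrocyte migration distance divided by radial glia migration distance.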 The method in brief:
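Exposure runs 5 days from differentiation onset at 37C, seven concentrations plus solvent control, DMSO at most 0.1%, applied to primary hNPC spheres on laminin. After fixation, O4 immunostaining gives oligodendrocyte distance from the sphere core, relative to radial glia migration.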

A short description of assay [2]: IUF_NPC2a_radial_glia_migration_120hr: Leibniz Research Institute for Environmental Medicine (IUF) 120-hour Neural Progenitor Cell Migration Assay for Radial Glia Migration (NPC2a) (AID 2284298). The procedure, abridged:
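Migration distance in um, sphere core edge to migration-area edge, derived by nuclei-density algorithm from Hoechst images after 120 h compound exposure. Primary hNPC spheres differentiated on poly-D-lysine/laminin in N2 medium, 37C; medium half-replaced day 3.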

Assay [3] in a line: IUF_NPC2a_radial_glia_migration_72hr: Leibniz Research Institute for Environmental Medicine (IUF) 72-hour Neural Progenitor Cell Migration Assay for Radial Glia Migration (NPC2a) (AID 2284299). The procedure, abridged: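 Spheres of human primary neural progenitors migrate on poly-D-lysine/laminin under compound exposure at 37C, 5% CO2. The 72 h radial glia migration distance comes from brightfield images, measured manually.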

The nature of assay [4]: IUF_NPC2b_neuronal_migration_120hr: Leibniz Research Institute for Environmental Medicine (IUF) 120-hour Neural Progenitor Cell Migration Assay for Neuron Migration (NPC2b) (AID 2284300). The method in brief: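 TUBB3-positive neurons are imaged after 120 h of differentiation, and their mean distance from the sphere edge is normalised to radial glia migration. Single 0.3 mm fetal hNPC spheres on poly-D-lysine/laminin received 7 compound concentrations, ≤0.1% DMSO, refreshed at day 3.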

Assay [5] in a line: IUF_NPC3_neuronal_differentiation_120hr: Leibniz Research Institute for Environmental Medicine (IUF) 120-hour Neuronal Differentiation Assay (NPC3) (AID 2284301). The method in brief:
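Value is percent TUBB3-positive neurons among Hoechst-stained nuclei in the migration area, scored by trained CNN after 120 h differentiation. Primary hNPC spheres on poly-D-lysine/laminin, N2 medium, continuous dosing from day 0, half-refeed day 3; DMSO reference.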

Assay [6] can be described thus: IUF_NPC4_neurite_length_120hr: Leibniz Research Institute for Environmental Medicine (IUF) 120-hour Neuronal Morphology Assay for Neurite Length (NPC4) (AID 2284302). The method in brief: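 Neurite length, the mean in um across TUBB3-stained neurons, is derived by skeletonization of high-content images after 120 h differentiation. Compound exposure, 7 concentrations plus solvent control, ran from plating of hNPC spheres on poly-D-lysine/laminin, with medium half-replaced on day 3.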

Assay [7] in a line: IUF_NPC5_oligodendrocyte_differentiation_120hr: Leibniz Research Institute for Environmental Medicine (IUF) 120-hour Oligodendrocyte Differentiation Assay (NPC5) (AID 2284304; active = hit-call score of the fitted dose curve at least 0.9, where 1 is the maximum;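 note: share of O4-positive cells among Hoechst nuclei found by CNN image analysis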). On the procedure:
IUF_NPC2-5 is a cell-based, multiplexed assay that uses hNPC, a human primary neural progenitor cells, with measurements taken at 72 or 120 hours after chemical dosing in a 96-well plate. Human neural progenitor cells (hNPC) are generated from human fetal brain cortex at gestational week (GW) 16-19. In the neural progenitor cell migration and differentiation assay (NPC2-5), hNPCs grown as spheres are plated on an extracellular matrix and migrate and differentiate out of the sphere core. The processes radial glia migration, neuronal and oligodendrocyte migration as well as neuronal differentiation, neuronal morphology and oligodendrocyte differentiation are studied using automated phase contrast imaging and automated fluorescence imaging in combination with high content image analysis. In parallel, the cell viability is assessed using an alamar blue viability assay and the cytotoxicity using a lactate dehydrogenase dependent membrane integrity assay.IUF_NPC5_oligodendrocyte_differentiation_120hr is one of 12 assay components measured from the IUF_NPC2-5 assay. Oligodendrocyte differentiation at 120 hr is determined as the number of all O4-positive cells in percent of the number of Hoechst-positive nuclei in the total neurosphere migration area (see IUF_NPC2a_ glia_migration_120hr) after 120 hr of migration/differentiation. […]

Assay [8] is described as follows: IUF_NPC4_neurite_area_120hr: Leibniz Research Institute for Environmental Medicine (IUF) 120-hour Neuronal Morphology Assay for Neurite Area (NPC4) (AID 2284305; active = hit-call score of the fitted dose curve at least 0.9, where 1 is the maximum). The procedure, abridged: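 Neurite area (pixels, nuclei excluded) of TUBB3-positive neurons from hNPC spheres differentiating 5 days under continuous exposure at 37 C, 5% CO2. High-content imaging; loss of signal versus DMSO control across 7 concentrations.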

Assay [9] is described as follows: IUF_NPC2-5_cytotoxicity_72hr: Cytotoxicity Assessment at 72 hours in the Leibniz Research Institute for Environmental Medicine (IUF) Neural Progenitor Cell Migration and Differentiation Assay for Cytotoxicity (NPC2-5) (AID 2284306; active = hit-call score of the fitted dose curve at least 0.9, where 1 is the maximum;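 note: LDH release into supernatant measured by resorufin fluorescence marking membrane damage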). The method in brief: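 Membrane-integrity cytotoxicity at 72 h, read as LDH-driven resorufin fluorescence in supernatant. hNPC spheres from fetal cortex differentiate on coated plates in N2 medium, 37C, 5% CO2; seven serial compound concentrations plus solvent control (DMSO ≤0.1%).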

Read-out in the next assay: CD69, CD69 (gene 969)
Description: BSK_LPS_CD69: BioMAP Diversity Plus: LPS Assay for CD69 Biomarker Activity (AID 2284303). Particulars: primary human HUVEC with PBMC. On the procedure:
BSK_LPS is a cell-based, multiplexed-readout assay that uses umbilical vein endothelium and peripheral blood mononuclear cells, a human vascular primary cell co-culture, with measurements taken at 24 hours after chemical dosing in a 96-well plate.BSK_LPS_CD69 is an assay component measured in the BSK_LPS assay. It measures CD69 antibody related to regulation of gene expression using ELISA technology.Data from the assay component BSK_LPS_CD69 was analyzed at the endpoint, BSK_LPS_CD69, in the positive analysis fitting direction relative to DMSO as the negative control and baseline of activity. Using a type of binding reporter, gain or loss-of-signal activity can be used to understand protein changes. […]
The levels of cell surface (or secreted, indicated by the prefix "s") biomarker endpoints were measured by ELISA. Overt cytotoxicity to cells in confluent adherent cultures (all systems other than the BT system) was assessed by measuring total protein levels using sulforhodamine B (SRB) staining in parallel cultures at the time of biomarker measurements, indicated as SRB endpoints. For proliferation assays for adherent cell types, individual cell types are cultured at sub-confluence and relative cell numbers quantified by SRB staining at time points optimized for each system (48 h: 3C and CASM3C systems; 72 h: BT and HDF3CGF systems; 96 h: SAg system). […] Plates were read after 6 h.

With `O=P(OC(CCl)CCl)(OC(CCl)CCl)OC(CCl)CCl`, the call in assay [1], in assay [3], in assay [4], in assay [5], in assay [6] and in assay [8] was inactive. In addition, the outcome in [9] was inactive. Moreover, the values for the AC50 in [2] and in assay [7] were 5.38 µM (active) and 4.15 µM (active), respectively.

Take `Cn1cnc([N+](=O)[O-])c1Sc1ncnc2nc[nH]c12`: the result with CD69, CD69 (gene 969) was inactive.

The record behind these values is PubChem BioAssay (EPA / NIEHS).
